Sampled rows, rich in hits. Any-hit rate of the full collection: about 4.7%.
proKLK7 act – proKLK7 (human) activation, primary screen | AID 652039 | P49862 | purified proKLK7, EDANS-DABCYL substrate fluorescence; 100% is mature enzyme control, 0% vehicle | activation, % at 7 µM | actives 0.9% (n = 370,000);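 active = activation above the mean of all tested compounds plus 3 SD, computed per campaign excluding outliers beyond control limits, cut at about 13% in these data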
rCAG RNA binder – molecules binding r(CAG) RNA repeats | inhibition, % at 3 µM | r(CAG) RNA repeat, TO-PRO-1 dye displacement fluorescence | actives 1.3% (n = 370,000);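 active = inhibition above the plate cutoff, the mean of all test compounds on that plate plus 3 SD, cut at about 35% in these data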;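 also: higher means more dye released from RNA so lower well fluorescence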
Pemphigus Ab inh – human desmoglein-3 autoantibody binding inhibition; actives 0.48% (n = 310,000); binding (percent of control), % at 10 µM; DSG3-coupled beads, scFv-anti-DSG3-GFP binding, flow cytometry; active compounds read low;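 active = binding more than 3 SD below its plate's average and above zero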;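 also: hits lower antibody fragment binding to DSG3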
ADAM10 inh – inhibits human ADAM10; inhibition, % at 7 µM; recombinant ADAM10, EDANS/DABCYL FRET peptide cleavage, 3 h; O14672; AID 720582; actives 0.62% (n = 370,000);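 active = inhibition above a per-campaign cutoff equal to the mean of compounds falling between control-based bounds plus 3 SD, cut at about 20% in these data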
ADAM17 inh – inhibits human ADAM17; actives 0.83% (n = 370,000); AID 720648; recombinant ADAM17, EDANS/DABCYL FRET peptide cleavage; inhibition, % at 6.95 µM;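 active = inhibition above the mean of compounds lying between control limits plus 3 SD, set per campaign, cut at about 8.5% in these data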
Target sequence (P78536 215-824 limits assumed): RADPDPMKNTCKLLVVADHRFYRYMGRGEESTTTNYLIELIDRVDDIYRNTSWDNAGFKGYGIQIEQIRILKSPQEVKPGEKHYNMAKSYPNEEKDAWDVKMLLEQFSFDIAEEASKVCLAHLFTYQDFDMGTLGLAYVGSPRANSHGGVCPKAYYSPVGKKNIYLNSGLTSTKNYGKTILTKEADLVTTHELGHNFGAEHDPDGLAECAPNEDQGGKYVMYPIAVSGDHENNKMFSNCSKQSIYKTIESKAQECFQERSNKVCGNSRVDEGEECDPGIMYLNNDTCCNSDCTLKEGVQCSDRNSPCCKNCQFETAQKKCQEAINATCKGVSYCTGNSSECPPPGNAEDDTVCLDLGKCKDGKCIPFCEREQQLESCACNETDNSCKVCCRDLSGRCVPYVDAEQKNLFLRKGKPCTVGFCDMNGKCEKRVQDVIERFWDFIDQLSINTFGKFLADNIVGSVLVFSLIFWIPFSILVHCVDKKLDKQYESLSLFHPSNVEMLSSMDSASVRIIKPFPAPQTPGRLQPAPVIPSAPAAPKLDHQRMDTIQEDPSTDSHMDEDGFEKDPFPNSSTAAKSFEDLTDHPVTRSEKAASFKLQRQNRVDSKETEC
MPTP inh – permeability transition pore inhibition; actives 1.4% (n = 360,000); inhibition, % at 10 µM; AID 602449; isolated mouse mitochondria, Ca2+ swelling absorbance, 30 min;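 active = inhibition of 50% or more, scaled per plate between neutral and stimulator controls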
Rh123 counter – mitochondrial membrane potential, counter-screen | AID 624504 | shares compounds with MPTP inh | inhibition, % at 10 µM | actives 78% (n = 5,000) | isolated mitochondria, Rhodamine 123 fluorescence; in the data active = inhibition above about 22%
rCAG binder conf – r(CAG) RNA repeat binding, confirmation; actives 70% (n = 4,300); inhibition, % at 3 µM; TO-PRO-1 dye displacement fluorescence; AID 652065; shares compounds with rCAG RNA binder;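 active = inhibition above a per-plate cutoff, the mean inhibition of sample wells plus 3 SD, cut at about 35% in these data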;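 also: loss of TO-PRO-1 fluorescence as compound displaces dye from 1x1 AA loop RNA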
dCAG dye counter – counter-screen for rCAG RNA binders: DNA CAG dye complex inhibitors. shares compounds with rCAG RNA binder. d(CAG) DNA oligo TO-PRO-1 dye displacement, fluorescence. inhibition, % at 3 µM. actives 94% (n = 4,300). AID 652068;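 active = inhibition above its plate's cutoff, the mean test-well inhibition plus 3 SD, cut at about 4.8% in these data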;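 also: hits displace the dye from DNA and so lower well fluorescence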
dCAG dye DR – counter-screen for rCAG binders: inhibitors of DNA CAG TO-PRO-1 complex. shares compounds with rCAG RNA binder. DNA CAG/GTC duplex TO-PRO-1 dye displacement fluorescence. IC50, µM. actives 20% (n = 250); in the data active = IC50 below about 10 µM
Hits are given with their value; 0 = inactive; - = not tested or not shown.

SMILES	proKLK7 act	rCAG RNA binder	Pemphigus Ab inh	ADAM10 inh	ADAM17 inh	MPTP inh	Rh123 counter	rCAG binder conf	dCAG dye counter	others
COc1ccc(N2C[C@H](C)[C@@H](CC(=O)Nc3ccc(Br)cc3)C2=O)cc1	0	0	0	0	0	0	-	-	-
COc1ccc(-c2csc(NS(=O)(=O)c3ccc([N+](=O)[O-])cc3)n2)cc1	0	70	0	0	0	84	78	57	23
O=C(CSc1nncs1)Nc1ccc2c(c1)OCO2	0	0	0	0	0	0	-	-	-
O=C(CSCc1ccccc1)NNC(=S)Nc1cccc(Cl)c1Cl	0	58	-	0	0	92	103	65	26
Cc1ccc(S(=O)(=O)N2[C@H](c3ccccc3)CC(=O)[C@@H]3CN(S(=O)(=O)c4ccccc4C)[C@H](c4ccccc4)C[C@@H]32)cc1	0	0	-	0	0	0	-	-	-
Cc1ccc2nc(-c3ccc(SCC(=O)Nc4nc(C)cs4)nc3)[nH]c2c1	0	0	0	0	0	0	-	-	-
COc1ccc(C=NNc2ccc([N+](=O)[O-])cc2S(=O)(=O)Nc2ccccc2C(=O)O)cc1OC	0	90	0	0	0	60	37	94	75
O=C(NCC(=O)N1CCCC(C(F)(F)F)C1)c1ccco1 (centres undefined)	0	0	0	0	0	0	-	-	-
CCSCCc1nnc(NC(=O)Nc2cccc(C(F)(F)F)c2)s1	0	38	0	0	0	80	73	0	19
COc1cccc(NC(=O)c2cc(-c3ccco3)nc3ccccc23)c1	0	0	0	0	0	0	-	-	-
C/C(=N\NC(=O)c1ccccc1O)C1C(=O)c2ccccc2C1=O	0	72	0	0	0	64	70	64	18
Cc1ccc(S(=O)(=O)Oc2ccccc2/C=N/O)cc1	0	0	0	0	0	0	-	-	-
C=CCSC1=N/C(=C\c2cc(OCC)c(OC(C)=O)c([N+](=O)[O-])c2)C(=O)S1	0	41	0	0	0	98	63	61	20
CC1(C)CC(=O)C=C(NCCc2c[nH]c3ccccc23)C1	0	0	0	0	0	0	-	-	-
O=C(Nc1ccccc1N1CCOCC1)c1ccccc1NS(=O)(=O)c1ccc(F)c(F)c1	0	38	0	0	0	62	98	0	7.2
O=C(O)C(=Cc1ccccc1Cl)c1ccccc1	-	-	-	-	-	0	-	-	-
COC(=O)CC(=O)CSc1nc2c(cc1C#N)CCC2	0	0	0	0	0	0	-	-	-
CCOc1ccc(NC(=O)Nc2nc(SCC)ns2)cc1	0	65	0	0	0	97	79	0	18
Oc1c(Cl)cc(Cl)cc1/C=N/NC(=S)NC1CC2C=CC1C2 (centres undefined)	0	66	0	0	0	89	62	81	47
CC(C)c1ccc(-c2csc(NC(=O)c3cccs3)c2C(=O)O)cc1	0	83	0	0	0	62	56	77	33	dCAG dye DR=7.8
COc1ccc(CC(=O)NNC(=S)Nc2ccccc2)cc1Cl	0	0	0	0	0	0	-	-	-
O=[N+]([O-])c1cc(C(F)(F)F)cc([N+](=O)[O-])c1NCCNC(=S)Nc1ccc(Cl)c(Cl)c1	0	36	0	0	0	76	69	0	6.6
CC1Cc2cc(S(=O)(=O)NCc3ccccc3)ccc2N1C(=O)C1CC1 (centres undefined)	0	0	0	0	0	0	-	-	-
O=C(/C=C(\Nc1ccc(F)cc1)c1ccccc1)c1ccccc1	0	0	-	0	0	-	-	-	-
O=C(NCc1ccccc1)[C@@H]1CCCN1C(=O)[C@H]1CCCN1C(=O)c1cccs1	0	0	-	0	0	-	-	-	-
SMILES	proKLK7 act	rCAG RNA binder	Pemphigus Ab inh	ADAM10 inh	ADAM17 inh	MPTP inh	Rh123 counter	rCAG binder conf	dCAG dye counter	others
Cc1cccc(S(=O)(=O)NC(=O)C2(C)CCN2C(=O)Cc2cccs2)c1 (centres undefined)	0	0	-	0	0	0	-	-	-
O=c1c2ccccc2nc(N/N=C/c2c(O)ccc3ccccc23)n1O	0	35	0	0	0	52	0	71	30
Cc1ccc(S(=O)(=O)Nc2ccccc2C(=O)Nc2nc(-c3ccc(F)cc3)cs2)cc1	0	89	0	0	0	70	0	93	81
O=C(COc1ccccc1C(=O)O)Nc1nc2ccc([N+](=O)[O-])cc2s1	0	40	0	0	0	94	83	37	12
Cc1cccc(C2(c3cccc(C)c3)CC2C(=O)Nc2ccc([N+](=O)[O-])cc2O)c1 (centres undefined)	0	49	0	0	0	96	68	52	22
O=C1CSc2ccc(C(=O)Nc3cccc(S(=O)(=O)Nc4ccc(Br)cc4)c3)cc2N1	0	39	0	48	17	89	71	45	15
O=C(/C=C/c1ccccc1)Nc1cccc(S(=O)(=O)Nc2ccccc2F)c1	0	38	0	0	0	51	56	40	13
CC(C)(C)c1ccc(N/N=C(\C#N)S(=O)(=O)C(C)(C)C)cc1	0	36	0	0	0	86	86	50	19
COc1ccc(S(=O)(=O)N2CCCCCC2)c2ccccc12	0	0	-	0	0	-	-	-	-
COc1ccc(-c2csc(NC(=O)c3ccccc3NS(=O)(=O)c3ccc(F)c(F)c3)n2)cc1	0	89	0	0	0	92	0	90	75
O=C(CC1S/C(=N/N=C/c2ccco2)NC1=O)Nc1ccccc1 (centres undefined)	0	0	0	0	0	0	-	-	-
O=C(N/N=C/c1ccc(C(F)(F)F)cc1)c1ccc(O)cc1	0	0	-	0	0	0	-	-	-
Cc1ccccc1COc1ccc(-c2nn[nH]n2)cc1	0	0	0	0	0	0	-	-	-
O=C(CSc1nc2ccccc2c(=O)[nH]1)NC1CCCCC1	-	-	-	0	0	-	-	-	-
CC(C)CC(C(=O)Nc1oc(-c2ccccc2)c(-c2ccccc2)c1C#N)N1C(=O)c2ccccc2C1=O (centres undefined)	0	51	0	0	0	74	69	39	19

Source: PubChem (several laboratories)
